Among all 57,000 sequences or so, about 4,900 (8.6%) were called active. Rule as the data show it: active = GI50 up to about 1.1 µM and inactive = higher. Many of the other results were omitted from the sample, so actives are more common in it than they were. Measured potencies and affinities stand elsewhere.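 Five compound concentrations were applied to cells in 96-well plates for 48 hours; endpoints were derived by simple linear interpolation of the resulting dose-response curve. GI50: concentration for 50% inhibition of growth.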

The test system of this experiment is MOLT-4. The experiment can be described thus: NCI tumour cell line growth inhibition, 48 h.
With “[Bis(aminomethyl)ethylmethylsilane]tetrachloroplatinum(IV), CHEMBL2146192”, the GI50 stood at 531 nM.
“[Bis(aminomethyl)tetramethylenesilane]tetrachloropaltinum(IV), CHEMBL2146189” yielded a GI50 of 824 nM.
The result for “cis-Bis[[(trimethylsilyl)methyl]amino]tetrachloroplatinum(IV), CHEMBL2146191” reads 2000 nM; that for “[Bis(aminomethyl)dimethylsilane]tetrachloroplatinum(IV), CHEMBL2146190”, 1680 nM.
On to CISPLATIN, CHEMBL11359, for which the GI50 was 1430 nM.
Turning to “[Bis(aminomethyl)diethylsilane]tetrachloroplatinum(IV), CHEMBL2146203”, the GI50 amounted to 561 nM.
The substance “mu-(1,7-nanodiamine-N,N')bis-(cis-aminedichloroplatimum (II)), CHEMBL2146215” came in with a GI50 of 592 nM.
Then “[Bis(aminomethyl)tetramethylenesilane]dichloropaltinum(II), CHEMBL2146205”, with 2090 nM.
Regarding “[Bis(aminomethyl)dimethylsilane]dichloroplatinum (II), CHEMBL2146201”, the GI50 was 5000 nM.
Substance “[Bis(aminomethyl)pentamethylenesilane]dichloropaltinum(II), CHEMBL2146202” came in with a GI50 of 325 nM.
In the case of “[Bis(aminomethyl)pentamethylenesilane]tetrachloropaltinum(IV), CHEMBL2146204”, the GI50 is 505 nM.

The record behind these values is ChEMBL document CHEMBL1201862, “PubChem BioAssay data set” (2004).
